Compounds without any hit were thinned out: in the full panel of roughly 83,000, 20% have a hit.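 Method: cells in 96-well plates; compound added at one concentration; 48 h incubation; percent growth measured; values under 10 scored active.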 Calls of active or inactive are those of the source.
Tests used:
Experiment in all cases: NCI-60 one-dose screen, 48 h (100 = growth as untreated, 0 = no growth, -100 = all killed)
Conditions in all cases: 10 µM
OVCAR-8 ovarian = test system: OVCAR-8 ovarian
OVCAR-4 ovarian = test system: OVCAR-4 ovarian
SK-OV-3 ovarian = test system: SK-OV-3 ovarian
IGROV1 ovarian = test system: IGROV1 ovarian
OVCAR-3 ovarian = test system: OVCAR-3 ovarian
HS 578T breast = test system: HS 578T breast
NCI/ADR-RES ovarian = test system: NCI/ADR-RES ovarian
T-47D breast = test system: T-47D breast
BT-549 breast = test system: BT-549 breast
MDA-MB-435 melanoma = test system: MDA-MB-435 melanoma
SW-620 colon = test system: SW-620 colon
MCF7 breast = test system: MCF7 breast
HCC-2998 colon = test system: HCC-2998 colon
KM12 colon = test system: KM12 colon
OVCAR-5 ovarian = test system: OVCAR-5 ovarian
HCT-116 colon = test system: HCT-116 colon

Measured: growth

CCN(CC)CCNC(=O)c1ccc(NC(C)=O)cc1
inactive: OVCAR-8 ovarian 106% | OVCAR-4 ovarian 108% | SK-OV-3 ovarian 102% | IGROV1 ovarian 112% | OVCAR-3 ovarian 121% | HS 578T breast 99.8% | NCI/ADR-RES ovarian 96.9% | T-47D breast 99.7% | BT-549 breast 106% | MDA-MB-435 melanoma 101% | SW-620 colon 107% | MCF7 breast 101% | HCC-2998 colon 102% | KM12 colon 108%

COc1ccc(-c2nc3sc(-c4ccc(OC)cc4)c(-c4ccc(OC)cc4)n3c2/C=C/c2ccc(C(C)C)cc2)cc1
inactive: OVCAR-8 ovarian 97% | OVCAR-5 ovarian 94.6% | OVCAR-4 ovarian 90.8% | IGROV1 ovarian 111% | OVCAR-3 ovarian 100% | HS 578T breast 89.4% | NCI/ADR-RES ovarian 106% | T-47D breast 97.2% | BT-549 breast 98.6% | SW-620 colon 99.7% | MCF7 breast 90.4% | HCC-2998 colon 111% | KM12 colon 102%

O=C1/C(=C/c2ccc(Cl)cc2)SC(=Nc2ccc(Cl)cc2)N1Cc1nc2ccccc2[nH]1
inactive: OVCAR-8 ovarian 66.9% | OVCAR-5 ovarian 107% | SK-OV-3 ovarian 97.6% | IGROV1 ovarian 64.8% | OVCAR-3 ovarian 81.6% | HS 578T breast 114% | T-47D breast 78.1% | BT-549 breast 104% | MDA-MB-435 melanoma 76.3% | SW-620 colon 74.9% | MCF7 breast 59% | HCT-116 colon 53.8% | HCC-2998 colon 62% | KM12 colon 76.7%

Cc1cs/c(=N\NC(=O)c2cc(-c3cc4ccccc4o3)nn2-c2ccccc2)n1-c1ccccc1
inactive: OVCAR-8 ovarian 90.8% | OVCAR-5 ovarian 107% | OVCAR-4 ovarian 82.1% | SK-OV-3 ovarian 91.2% | OVCAR-3 ovarian 67% | HS 578T breast 49.7% | NCI/ADR-RES ovarian 87.1% | MDA-MB-435 melanoma 102% | SW-620 colon 93.4% | MCF7 breast 73.4% | KM12 colon 98.6%
active: IGROV1 ovarian 2.32%

CS(=O)(=O)Nc1cccc(-c2cc(-c3ccccc3Cl)c(C#N)c(N)n2)c1
active: OVCAR-3 ovarian -29.3% | HS 578T breast -1.53% | MDA-MB-435 melanoma -45.8% | HCC-2998 colon -3.16%
inactive: OVCAR-8 ovarian 44% | OVCAR-5 ovarian 56.3% | OVCAR-4 ovarian 47.1% | SK-OV-3 ovarian 22% | IGROV1 ovarian 51.4% | T-47D breast 36.9% | BT-549 breast 37.1% | SW-620 colon 24.5% | MCF7 breast 22.7% | KM12 colon 24.5%

CCc1ccc2c(c1)N(CCO)C1=C(C(=O)OC1)C2c1ccccc1 (stereo not drawn)
inactive: OVCAR-5 ovarian 93.9% | OVCAR-4 ovarian 104% | SK-OV-3 ovarian 94.9% | IGROV1 ovarian 95.8% | OVCAR-3 ovarian 111% | HS 578T breast 125% | NCI/ADR-RES ovarian 78.7% | T-47D breast 95.6% | BT-549 breast 87.7% | MDA-MB-435 melanoma 21.6% | SW-620 colon 97.2% | MCF7 breast 92.2% | HCT-116 colon 89.3% | KM12 colon 76.1%

COc1cc(CNCCCCCCN2C(=O)c3cccc4cccc(c34)C2=O)ccc1O
inactive: OVCAR-8 ovarian 69% | OVCAR-5 ovarian 116% | SK-OV-3 ovarian 69% | OVCAR-3 ovarian 90.1% | HS 578T breast 106% | T-47D breast 65.3% | BT-549 breast 83.2% | MDA-MB-435 melanoma 58.1% | SW-620 colon 57.9% | MCF7 breast 11.4% | HCT-116 colon 31.4% | KM12 colon 72.3%
active: HCC-2998 colon -21.3%

O=c1[nH]c2ccc(Cl)cc2c2ccccc12
active: OVCAR-4 ovarian -3.77%
inactive: OVCAR-8 ovarian 77.5% | OVCAR-5 ovarian 84.2% | IGROV1 ovarian 29.5% | OVCAR-3 ovarian 87% | HS 578T breast 75.1% | T-47D breast 10.4% | BT-549 breast 100% | MDA-MB-435 melanoma 72.1% | SW-620 colon 102% | MCF7 breast 93.1% | HCT-116 colon 38.4% | HCC-2998 colon 52.4% | KM12 colon 65.2%

CO/N=C(/C(=O)NC1C(=O)N2C(C(=O)O)=C(COC(N)=O)CSC12)c1ccco1 (stereo not drawn)
inactive: OVCAR-8 ovarian 108% | OVCAR-5 ovarian 108% | OVCAR-4 ovarian 106% | SK-OV-3 ovarian 114% | IGROV1 ovarian 109% | OVCAR-3 ovarian 122% | HS 578T breast 116% | NCI/ADR-RES ovarian 110% | BT-549 breast 108% | MDA-MB-435 melanoma 104% | SW-620 colon 110% | MCF7 breast 94.2% | HCT-116 colon 104% | HCC-2998 colon 104% | KM12 colon 113%

CCN(CC)Cc1cc(Nc2ccnc3cc(Cl)ccc23)ccc1OC
inactive: OVCAR-8 ovarian 91.7% | OVCAR-5 ovarian 109% | OVCAR-4 ovarian 68.2% | SK-OV-3 ovarian 102% | IGROV1 ovarian 94.5% | OVCAR-3 ovarian 93.6% | NCI/ADR-RES ovarian 89.5% | T-47D breast 102% | BT-549 breast 110% | MDA-MB-435 melanoma 77.9% | SW-620 colon 64.1% | MCF7 breast 86.7% | HCT-116 colon 69.1% | HCC-2998 colon 81% | KM12 colon 83.5%

COc1cc2c(cc1OCCCCCCN1CCN(CC(=O)Nc3ccc(Cl)cc3C(=O)c3ccccc3Cl)CC1)N=CC1CCCN1C2=O (stereo not drawn)
active: OVCAR-8 ovarian -81.7% | OVCAR-5 ovarian -74.4% | OVCAR-4 ovarian -88.9% | IGROV1 ovarian -79% | OVCAR-3 ovarian -91.9% | HS 578T breast -83.5% | NCI/ADR-RES ovarian -60.8% | T-47D breast -57.8% | MDA-MB-435 melanoma -81.2% | SW-620 colon -83.6% | MCF7 breast -7.24% | HCT-116 colon -42.3% | KM12 colon -75.9%

COc1cccc(-c2cc(-c3cccc(NS(C)(=O)=O)c3)nc(N)c2C#N)c1O
inactive: OVCAR-8 ovarian 42.4% | OVCAR-5 ovarian 84.1% | OVCAR-4 ovarian 52.8% | SK-OV-3 ovarian 27.2% | IGROV1 ovarian 91.2% | HS 578T breast 52.8% | T-47D breast 52% | BT-549 breast 58.1% | SW-620 colon 37.4% | MCF7 breast 19.1% | HCT-116 colon 24.7% | KM12 colon 23.1%
active: OVCAR-3 ovarian -16% | MDA-MB-435 melanoma -20.8% | HCC-2998 colon -25.3%

COc1ccc(-c2cc(-c3cccc(NS(C)(=O)=O)c3)nc(N)c2C#N)cc1
inactive: OVCAR-8 ovarian 37.6% | OVCAR-5 ovarian 53.8% | OVCAR-4 ovarian 51.3% | SK-OV-3 ovarian 20.3% | IGROV1 ovarian 73.4% | T-47D breast 57.5% | BT-549 breast 40.1% | SW-620 colon 27.4% | MCF7 breast 16.5% | HCT-116 colon 17% | KM12 colon 17.6%
active: OVCAR-3 ovarian -48.4% | HS 578T breast -14.3% | MDA-MB-435 melanoma -55.2% | HCC-2998 colon -25.7%

N#Cc1cc(-c2cc3ccccc3o2)oc1N
active: OVCAR-8 ovarian 4.89% | IGROV1 ovarian 7.67% | OVCAR-3 ovarian -7.74% | HS 578T breast -37.9% | MDA-MB-435 melanoma 5.63% | KM12 colon 0.443%
inactive: OVCAR-5 ovarian 20.9% | OVCAR-4 ovarian 20.5% | NCI/ADR-RES ovarian 11.1% | T-47D breast 27.9% | SW-620 colon 12% | MCF7 breast 22.9%

— PubChem BioAssay (NCI)
